The source of these data is PubChem BioAssay (NCATS).

Inconclusive results are not listed. Calls of active or inactive are those of the source. Calls come from the whole dose curve; as a rule, active = well fitted inhibition curve with a large enough effect; inconclusive = small, poorly fitted or top-dose-only effect; inactive = flat fitted curve, though single readings scatter.

Experiment in all cases: qHTS profiling for inhibitors of Plasmodium falciparum proliferation (AID 504749); note: nearly all actives have a fitted effect of over 60% in size
Holding throughout (conditions): P. falciparum in erythrocytes, SYBR Green DNA, 72 h; series mostly up to 28.7 µM
(Quantitative high-throughput screening tests each substance at several concentrations.)

In one assay the test system is CP238. An outline of the steps:
(§1)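 Fluorescence of SYBR Green-bound parasite DNA, read at 485/535 nm, served as the growth measure. Infected erythrocytes were cultured with compound 72 h; artemisinin (0.29 uM) and DMSO wells defined the normalization range.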

The next assay relates to CP247. Summed up: as §1
The subject of another assay is CP250. Summed up:
as §1

For the next assay, the system named is CP252. An outline of the steps: as §1
A further assay deals with CP256. Summed up: as §1
In the next assay the test system is CP260. An outline of the steps:
as §1

The test system of another assay is CP262. An outline of the steps: as §1
The next assay deals with CP265. An outline of the steps: as §1
In another assay the test system is CP266. An outline of the steps: as §1
In a further assay the test system is CP268. Summed up:
as §1
Potency is the fitted concentration of half-maximal effect.

Consider `Cc1ccnc2c1NC(=O)c1cccnc1N2C1CC1`, for which the Potency result with CP238, in the assay on CP247, in the assay on CP250, in the assay with CP252, in the assay on CP256 and in the assay on CP260 was “inactive” each time. In addition, the Potency entry in the assay on CP262, in the assay on CP265, in the assay with CP266 and in the assay on CP268 was “inactive” throughout.

In the case of `CC(C)(C#N)c1cc(Cn2cncn2)cc(C(C)(C)C#N)c1`, the Potency entry in the assay on CP238, in the assay with CP247, in the assay on CP250, in the assay with CP252, in the assay with CP256 and in the assay on CP260 was “inactive” each time. Also, the Potency result in the assay on CP262, in the assay with CP265, in the assay on CP266 and with CP268 was “inactive” in each case.

Consider `Cn1nnc2c(C(N)=O)ncn2c1=O`, for which the Potency entry in the assay on CP238, with CP247, with CP250, in the assay on CP252, in the assay with CP256 and with CP260 was “inactive” in each case. The Potency result in the assay on CP262, with CP265, with CP266 and in the assay with CP268 was “inactive” in each case.

As to `Nc1ccc(S(=O)(=O)Nc2ccccn2)cc1`, the Potency result with CP238, in the assay on CP247, with CP250, with CP252, in the assay on CP256 and in the assay on CP260 was “inactive” each time. The Potency entry with CP262, in the assay on CP265, with CP266 and in the assay with CP268 was “inactive” each time.

In the case of `COc1nc(N)nc2c1ncn2[C@@H]1O[C@H](CO)[C@@H](O)[C@@H]1O`, the Potency result in the assay on CP238, with CP247, with CP250, in the assay on CP252, in the assay on CP256 and in the assay with CP260 was “inactive” each time. In addition, the Potency result in the assay with CP262, in the assay on CP265, in the assay on CP266 and with CP268 was “inactive” throughout.

Turning to `OC(Cn1cncn1)(Cn1cncn1)c1ccc(F)cc1F`, the Potency result in the assay on CP238, in the assay with CP247, in the assay with CP250, in the assay on CP252, in the assay with CP256 and in the assay on CP260 was “inactive” in each case. For the same compound, the Potency entry in the assay on CP262, in the assay with CP265, with CP266 and in the assay on CP268 was “inactive” each time.

With `CNNCc1ccc(C(=O)NC(C)C)cc1`, the Potency result in the assay on CP238, with CP247, with CP250, in the assay on CP252, in the assay on CP256 and with CP260 was “inactive” each time. Further, the Potency result with CP262, in the assay on CP265, in the assay with CP266 and in the assay with CP268 was “inactive” in each case.

`C#CCN[C@@H]1CCc2ccccc21`: the Potency result in the assay with CP238, in the assay with CP247, in the assay on CP250, in the assay with CP252, in the assay on CP256 and in the assay with CP260 was “inactive” in each case. For the same compound, the Potency entry in the assay with CP262, in the assay with CP265, in the assay with CP266 and in the assay with CP268 was “inactive” in each case.

For the compound `N=C(N)c1ccc(OCCCCCOc2ccc(C(=N)N)cc2)cc1`, the Potency was 2.24 µM (active) with CP238; 1.12 µM (active) in the assay with CP247; 2.51 µM (active) with CP250; 2 µM (active) with CP252; 0.501 µM (active) in the assay on CP256; 2 µM (active) in the assay on CP260. The Potency in the assay with CP262 was 0.757 µM (active); in the assay on CP265 it was 2.82 µM (active); in the assay on CP266 it was 1.69 µM (active); with CP268, 1.35 µM (active).

For `CCOC(=O)[C@H](CCc1ccccc1)N[C@H]1CS[C@H](c2cccs2)CN(CC(=O)O)C1=O`, the Potency entry in the assay with CP238, with CP247, with CP250, in the assay with CP252, in the assay on CP256 and in the assay with CP260 was “inactive” in each case. Besides, the Potency result in the assay on CP262, in the assay on CP265, with CP266 and in the assay on CP268 was “inactive” in each case.

Consider `CC(=O)Oc1ccccc1C(=O)Nc1ncc([N+](=O)[O-])s1`, for which the Potency entry with CP238, with CP247, in the assay on CP250, in the assay on CP252, with CP256 and in the assay on CP262 was “inactive” each time. In addition, the Potency entry in the assay with CP265, with CP266 and with CP268 was “inactive” in each case. Also, in the assay on CP260, the Potency was 8.91 µM (active).

As to `CN(C)c1ccc(C(=C2C=CC(=[N+](C)C)C=C2)c2ccc(N(C)C)cc2)cc1`, the Potency with CP238 is 0.398 µM (active); in the assay on CP247, 0.355 µM (active); in the assay on CP250 it was 0.316 µM (active); with CP252, 0.224 µM (active); in the assay with CP256 it was 0.158 µM (active); in the assay with CP260, 0.224 µM (active). Besides, the Potency in the assay on CP262 was 0.239 µM (active); with CP265, 0.316 µM (active); in the assay on CP266, 0.601 µM (active); in the assay on CP268 it was 0.849 µM (active).

Regarding `Cc1noc(NS(=O)(=O)c2ccc(N)cc2)c1C`, the Potency entry with CP238, in the assay with CP247, in the assay with CP250, with CP252, with CP256 and in the assay on CP260 was “inactive” in each case. The Potency entry in the assay on CP262 and in the assay on CP265 was “inactive” each time.

Take `COc1ncnc(NS(=O)(=O)c2ccc(N)cc2)c1OC`: the Potency result in the assay on CP238, in the assay on CP247, in the assay on CP250, with CP252, in the assay on CP256 and in the assay on CP260 was “inactive” in each case. Further, the Potency result in the assay on CP262, in the assay on CP265, in the assay with CP266 and with CP268 was “inactive” in each case.

For `N[C@@H](C(=O)N[C@@H]1C(=O)N2C(C(=O)O)=C(Cl)CS[C@H]12)c1ccccc1`, the Potency entry in the assay with CP238, with CP247, in the assay with CP250, in the assay with CP252, in the assay with CP256 and in the assay with CP260 was “inactive” throughout. Moreover, the Potency result in the assay on CP262, in the assay with CP265, in the assay with CP266 and in the assay with CP268 was “inactive” in each case.

With `CCOCC(O)COc1ccc(NC(=O)CC[S+](C)C)cc1` (stereo not drawn), the Potency result in the assay with CP238, in the assay on CP247, in the assay on CP250, in the assay on CP252, in the assay with CP256 and in the assay with CP260 was “inactive” each time. Also, the Potency entry in the assay on CP262, with CP265, with CP266 and in the assay on CP268 was “inactive” each time.

Consider `CC[C@H](C)C(=O)O[C@H]1C[C@@H](C)C=C2C=C[C@H](C)[C@H](CC[C@@H]3C[C@@H](O)CC(=O)O3)[C@H]21`, for which the Potency entry in the assay on CP238, with CP247, in the assay on CP250, in the assay on CP252, in the assay with CP256 and in the assay on CP260 was “inactive” throughout. For the same compound, the Potency result in the assay with CP262, with CP265, in the assay with CP266 and in the assay with CP268 was “inactive” throughout.

Consider `O=NN(CCCl)C(=O)NC1CCCCC1`, for which the Potency result in the assay with CP238, with CP247, in the assay with CP250, in the assay on CP252, with CP256 and in the assay on CP260 was “inactive” each time. For the same compound, the Potency entry in the assay on CP262, in the assay with CP265, in the assay with CP266 and in the assay with CP268 was “inactive” throughout.

Turning to `O=C(O)c1cc(=O)[nH]c(=O)[nH]1`, the Potency result in the assay with CP238, with CP247, in the assay with CP250, in the assay with CP252, with CP256 and in the assay with CP260 was “inactive” each time. Moreover, the Potency entry in the assay on CP262, with CP265, in the assay on CP266 and in the assay with CP268 was “inactive” in each case.
